Screening results: PubChem BioAssay, several laboratories
Mtb FBA inh: Mtb FBA enzyme inhibitors, primary screen, biochemical, fluorescence, strain H37Rv; Fructose-bisphosphate aldolase (Mycobacterium tuberculosis (strain ATCC 25618 / H37Rv)), …; 360,000 tested, 2.3% active; purified M. tuberculosis FBA, fluorescence read-out; inhibition, % at 1 µM; AID 588726, 2011; in the data active = inhibition above about 27%
Target sequence (P9WQA3 whole entry, looked up): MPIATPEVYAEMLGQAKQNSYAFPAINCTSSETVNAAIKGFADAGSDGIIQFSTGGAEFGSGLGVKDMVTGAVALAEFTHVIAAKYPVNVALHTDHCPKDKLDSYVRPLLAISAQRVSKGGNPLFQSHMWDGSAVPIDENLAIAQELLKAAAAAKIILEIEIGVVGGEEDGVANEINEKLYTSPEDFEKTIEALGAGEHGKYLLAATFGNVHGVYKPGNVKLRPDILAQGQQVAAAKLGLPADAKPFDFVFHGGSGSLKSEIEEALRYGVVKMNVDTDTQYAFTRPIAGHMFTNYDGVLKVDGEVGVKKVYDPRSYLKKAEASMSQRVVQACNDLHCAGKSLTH
Rv3671c inh: Rv3671c serine protease inhibitors, primary screen, biochemical, fluorescence polarization, M. tuberculosis H37Rv. P9WHR9. inhibition, % at 5.96 µM. 320,000 tested, 0.048% active. AID 2606, 2010; in the data active = inhibition above about 38%;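 also: extracellular domain of Rv3671c used as enzyme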
Mtb bLac sens: beta-lactam sensitization of Mtb H37Rv, H37Rv; M. tuberculosis H37Rv growth with meropenem, percent inhibition; inhibition, % at 25 µM; 330,000 tested, 0.27% active; AID 434955, 2010; call rule not given here;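 also: growth measured after seven days incubation then overnight dye step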
GDH-TPI inh: GDH-TPI coupling enzyme inhibitors, primary screen, artefact control for M. tuberculosis FBA inhibitor project, biochemical, absorbance, full deck. GDH-TPI coupled enzyme counterscreen, NADH absorbance. inhibition, % at 4.8 µM. 360,000 tested, 1.2% active. AID 588335, 2011; in the data active = inhibition above about 30%
Mtb UGM inh: M. tuberculosis UGM enzyme inhibitors, primary screen, biochemical, fluorescence polarization, single point; UDP-galactopyranose mutase (Mycobacterium tuberculosis (strain ATCC 25618 / H37Rv)), …; purified UGM, fluorescence polarization probe displacement; inhibition, % at 10 µM; 320,000 tested, 0.06% active; in the data active = inhibition above about 10%, passing the limit was not always enough; inconclusive = no clear call, values can overlap the other calls
Target sequence (P9WIQ1 whole entry, looked up): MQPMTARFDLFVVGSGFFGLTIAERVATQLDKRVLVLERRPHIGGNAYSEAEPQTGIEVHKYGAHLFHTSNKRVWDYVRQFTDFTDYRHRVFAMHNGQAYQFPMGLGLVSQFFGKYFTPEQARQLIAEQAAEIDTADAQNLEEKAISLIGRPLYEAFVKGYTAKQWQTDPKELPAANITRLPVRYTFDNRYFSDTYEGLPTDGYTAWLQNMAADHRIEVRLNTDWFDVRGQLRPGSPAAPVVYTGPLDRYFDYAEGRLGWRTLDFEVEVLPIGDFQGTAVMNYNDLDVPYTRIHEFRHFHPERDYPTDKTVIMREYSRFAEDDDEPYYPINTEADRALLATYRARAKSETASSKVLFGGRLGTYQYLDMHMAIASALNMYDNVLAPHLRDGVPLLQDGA
RecA splice inh: Mtb RecA intein splicing inhibitors, primary screen, biochemical, fluorescence, HTS. cell-free RecA intein splicing. AID 2221, 2009. 290,000 tested, 0.75% active. inhibition, % (no concentration beside the values); in the data active = inhibition above about 30%; inconclusive = no clear call, values can overlap the other calls
Large screens that a line does not name were inactive. An excerpt weighted towards active compounds, which were near 4% of everything screened.

O=C(CN1CCN(C2CCCCC2)CC1)Nc1cccc2ccccc12	GDH-TPI inh 31.7
Cc1nc2ccc(-c3nc4ccc(N)cc4[nH]3)cc2[nH]1	Mtb FBA inh active
COc1ccc(-c2coc3c(C(=O)Nc4cccc(NS(C)(=O)=O)c4)cccc23)c(C)c1	none (no result: Rv3671c inh, Mtb bLac sens, Mtb UGM inh, RecA splice inh)
O=C(c1ccco1)N1N=C(c2cccs2)CC1c1cc([N+](=O)[O-])ccc1O (stereo unspecified)	GDH-TPI inh 45
C=CCOc1ccc(C2OC34CCCCC3C(C#N)(C#N)C2(C#N)C(=N)O4)cc1 (stereo unspecified)	Mtb FBA inh 58
CN1C(=O)C2(N=c3ccccc3=N2)c2ccccc21	Mtb FBA inh 30
Nc1ccc2nc(-c3cc(Cl)c(N)c(Cl)c3)[nH]c2c1	GDH-TPI inh 35.4
COC(=O)c1ccc(Nc2cc(C)nc3ccccc23)cc1	GDH-TPI inh 42
COC(=O)/C=C1\S/C(=N/N=C/c2ccccc2)NC1=O	GDH-TPI inh 46 (no result: Mtb UGM inh)
COCCN1C[C@@H](CO)O[C@@H](n2cnc3c(NCCO)ncnc32)C1	none (no result: Rv3671c inh, Mtb bLac sens, Mtb UGM inh, RecA splice inh)
O=C(NN=Cc1ccccc1OC(F)F)c1ccc(NS(=O)(=O)c2cccs2)cc1	GDH-TPI inh 32 (no result: RecA splice inh)
CCOC(=O)C1=NN(c2ccc(Cl)cc2)C(=O)C1	none
COc1cccc(-c2nn(C)c3sc(C(=O)NCc4ccco4)cc23)c1	Mtb FBA inh 48
Oc1cccc(/C=N/Nc2nn3cnnc3c3ccccc23)c1	none
O=C(O)COc1ccc(/C=N/NC(=O)/C(=C/C=C/c2ccccc2)NC(=O)c2ccccc2)cc1	GDH-TPI inh 54.7
CCCC(C)C(=O)Nc1ccc(Cl)cn1 (stereo unspecified)	GDH-TPI inh 31
CC(C)=CCN1CCN(Cc2cccc3nonc23)CC1CCO (stereo unspecified)	none
CCN(CC)c1ccc(/C=N/NC(=O)c2ccoc2C)c(O)c1	GDH-TPI inh 37
O=C1N=C(N2CCOCC2)S/C1=C/c1cccs1	GDH-TPI inh 33.8
COc1cc(/C=N/n2nnnc2N)ccc1O	GDH-TPI inh 44
COc1ccc(Nc2cc(C)nc3ccc(OC)cc23)cc1	GDH-TPI inh 34
Cc1cc(C(=O)N/N=C/c2ccc([N+](=O)[O-])o2)c(C)o1	GDH-TPI inh 41
CC(=O)NC(Cc1ccccc1C)C(=O)NC1CCN(C(=O)c2ccc(C)cc2)CC1 (stereo unspecified)	none
COc1ccccc1NC(=O)Nc1ccnn1C1CCN(C(=O)C2CCOC2)CC1 (stereo unspecified)	none (no result: Rv3671c inh, Mtb bLac sens, Mtb UGM inh, RecA splice inh)
Cc1ccc(NC(=S)Nc2ccc3nc(-c4ccccn4)c(-c4ccccn4)nc3c2)cc1C	GDH-TPI inh 31.5 (no result: RecA splice inh)
Clc1ccc(CNc2ncnc3[nH]ncc23)c(Cl)c1	none (no result: Rv3671c inh, Mtb bLac sens, Mtb UGM inh, RecA splice inh)
CCOCc1cc(CN2CCCC(CNC(=O)c3ccco3)C2)ccc1OC (stereo unspecified)	none
Cc1c(/C=N/NC(N)=O)c2ccccn2c1C(=O)c1ccncc1	GDH-TPI inh 56
O=S(=O)(c1cccs1)N1CCCCC1	none (no result: Rv3671c inh, Mtb bLac sens, Mtb UGM inh, RecA splice inh)
COC(=O)CCCC(=O)N1CCC(CO)(CCc2ccccc2)CC1	none
COc1ccc(-c2cc(C(=O)N3CCOCC3)c3cc(C)ccc3n2)cc1	Mtb FBA inh 157
COc1cc2ccccc2cc1C(=O)N/N=C/c1cccs1	GDH-TPI inh 34.8 (no result: Rv3671c inh, Mtb bLac sens, Mtb UGM inh, RecA splice inh)
O=C(CCC(C(=O)c1ccccc1)c1ccccc1)c1ccccc1 (stereo unspecified)	none (no result: Rv3671c inh, Mtb bLac sens, Mtb UGM inh, RecA splice inh)
CCOC(=O)c1c(NC(=O)COC(=O)c2ccccn2)sc(C(=O)N(C)C)c1C	none
COc1ccc(NC(=O)NCCc2cccc(Cl)c2)cc1OC	none
Cn1c(NCc2ccco2)nc2ccccc21	none
CCc1ccc(C(=O)COC(=O)C2CCN(c3ccc(C(F)(F)F)cn3)CC2)cc1	none
O=C(CN1C(=O)S/C(=C\c2ccccc2F)C1=O)NC1C=CS(=O)(=O)C1 (stereo unspecified)	GDH-TPI inh 31
NS(=O)(=O)c1ccc(Nc2nc(-c3ccc(O)cc3)cs2)cc1	none
COCCNC(=S)N(C)[C@H]1C[C@H]2c3cc(-c4ccccc4)ccc3CCN2C(=O)[C@H]1[C@H](C)O	none (no result: Rv3671c inh, Mtb bLac sens, Mtb UGM inh, RecA splice inh)
C[C@@H]1CN([C@@H](C)CO)C(=O)CCCn2nncc2CO[C@H]1CN(C)C(=O)Nc1cccc2ccccc12	Mtb FBA inh 29 (no result: Rv3671c inh, Mtb bLac sens, Mtb UGM inh, RecA splice inh)
Cc1ccc2nc3n(c(=O)c2c1)-c1ncccc1C(=O)NC3Cc1ccccc1 (stereo unspecified)	none (no result: Rv3671c inh, Mtb bLac sens, Mtb UGM inh, RecA splice inh)
CCN=c1scc(C)n1/N=C/c1cc(Br)c(O)c(OC)c1	GDH-TPI inh 31.7
O=C(O)COc1ccccc1/C=C1\SC(=S)N(NC(=O)c2ccccc2O)C1=O	GDH-TPI inh 32.6
CCn1c(O)c(C2=NCCCC2)c2ccccc21	GDH-TPI inh 36
CCOc1cccc2sc(Nc3nc4ccc(NC(C)=O)cc4s3)nc12	Mtb FBA inh 119, GDH-TPI inh 39
O=C(CCN1C(=O)/C(=C/c2cccs2)SC1=S)Nc1ccc(O)cc1	none
COc1cc2c(cc1OC)-c1cc3ccc(OC)c(OC)c3c[n+]1CC2	GDH-TPI inh 59 (no result: RecA splice inh)
O=[N+]([O-])c1cccc2c([As](=O)(O)O)cccc12	RecA splice inh 35.3
CC(=O)Nc1ccc(CC(=O)NCCC(c2ccccc2)c2ccccc2)cc1	none
C=C(C)Cn1c2ccc(NC(=O)NCc3ccccc3)cc2c(=O)n1C	Mtb FBA inh 166 (no result: Rv3671c inh, Mtb bLac sens, Mtb UGM inh, RecA splice inh)
Cc1ccc(S(=O)(=O)N2CCC[C@H]2C(=O)NCc2ccccc2Cl)cc1	none (no result: RecA splice inh)
Cn1c(CC(=O)Nc2ccc(Cl)c(Cl)c2)n[nH]c1=S	Mtb FBA inh 55
O=c1c2sc3nc(N4CCOCC4)c4c(c3c2ncn1C(c1ccccc1)c1ccccc1)CCCC4	none (no result: Rv3671c inh, Mtb bLac sens, Mtb UGM inh, RecA splice inh)
Cc1ccc2nc(-c3ccncc3)cc(-c3ccccc3)c2c1	none
CC1=CC(=O)Nc2ccccc2S1	none (no result: Rv3671c inh, Mtb bLac sens, Mtb UGM inh, RecA splice inh)
N=c1oc2ccccc2cc1C(=O)Nc1ccccc1	none
CCCCCCCCCC[n+]1cccc2c3ccccc3ccc21	Mtb FBA inh 29.1 (no result: Rv3671c inh, Mtb bLac sens, Mtb UGM inh)
Cc1cc(C)cc(Cn2c3ccc(NC(=O)NCc4ccccc4)cc3c(=O)n2C)c1	Mtb FBA inh 172 (no result: Rv3671c inh, Mtb bLac sens, Mtb UGM inh, RecA splice inh)
C/C(=N\Nc1nccnc1Cl)c1ccc(Cl)c(Cl)c1	GDH-TPI inh 41
O=C(CC(=O)c1ccccc1)c1ccccc1	none (no result: Rv3671c inh, Mtb bLac sens, Mtb UGM inh, RecA splice inh)
CSc1ccc(N=Nc2c(C)[nH]n(C)c2=O)cc1	none
